# Only a selection was taken, and the strongest signals are over-represented in it overall.
# B1: B1567 (Bifidobacterium sp) (protein)
# chain: MKFTTAKKAVALTGAVAMLVSVAACGSDSGKSSQPAQDSDVKEITVWAWEPSLTQVAKDFEKETGIKVDLKNVGTNTKEYTQLDNAIEAGSGAPDVAQVEYYAVPQYAIKGNLLDITDKTSGYKDFYTPGPWASVQFAGKVYGLPMDSGPMAFFYNKEVFDKAGVDAEQIKTWDQYYDAAKKIHALGDNYYITSDTGDAGFFDSMTWLAGAKPFQTSSDGSEVTVNLTEDKGVKTFTDFWQKLLDEGLLDTKTAGWSEDWFKGMVDGTIASLFTGAWMPANLANSAADGAGKWRVTQMPTADGSTTNSENGGSSLAVLASTKKADAAYQFIEYANHGAGVATRVAGGAFPADKASLEKDSFKNATTVKNADGQDVDYFGGQKYNEVLAQAAENVSSGYQFLPFEVKARTIFGDYFGKSYTGDQKLSDGVAAWQKALQDYGKDQGFTVK
# Key:
# Test in all cases: glycan array binding signal (z-score within array); higher = stronger binding
# Settings in all cases: glycan notation: IUPAC condensed, linker removed
# [1] = target: Fuc(a1-2)Gal(b1-3)GalNAc(a1-3)[Fuc(a1-2)]Gal(b1-4)Glc
# Method in brief: (§1)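 Glycan array binding is given as a within-array Z-score, which can be read as non-binding when negative. The arrays, 3228 of them, came from the Consortium for Functional Glycomics database and were retained only where the protein sequence was available. Z-scores were averaged across arrays of the same protein sequence at different concentrations or buffers and across linkers.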
# [2] = target: Fuc(a1-2)Gal(b1-3)[Fuc(a1-4)]GlcNAc(b1-2)Man(a1-3)[Fuc(a1-2)Gal(b1-3)[Fuc(a1-4)]GlcNAc(b1-2)Man(a1-6)]Man(b1-4)GlcNAc(b1-4)[Fuc(a1-6)]GlcNAc(b1-4)[Fuc(a1-6)]GlcNAc
# Method in brief: as §1
# Fuc(a1-2)Gal(b1-4)Glc6S = target: Fuc(a1-2)Gal(b1-4)Glc6S
# Method in brief: as §1
# [3] = target: Fuc(a1-2)Gal(b1-4)GlcNAc(b1-3)GalNAc
# Method in brief: as §1
# [4] = target: Fuc(a1-2)Gal(b1-4)[Fuc(a1-3)]GlcNAc(b1-3)Gal(b1-4)[Fuc(a1-3)]GlcNAc
# Method in brief: as §1
# [5] = target: Fuc(a1-2)[Gal(a1-3)]Gal(b1-3)GlcNAc(b1-3)GalNAc
# Method in brief: as §1
# [6] = target: Fuc(a1-2)[GalNAc(a1-3)]Gal(b1-4)GlcNAc(b1-2)Man(a1-3)[Fuc(a1-2)[GalNAc(a1-3)]Gal(b1-4)GlcNAc(b1-2)Man(a1-6)]Man(b1-4)GlcNAc(b1-4)GlcNAc
# Method in brief: as §1
# [7] = target: Fuc(a1-3)[Gal(b1-4)]GlcNAc(b1-6)[Gal(b1-3)GlcNAc(b1-3)]Gal(b1-4)Glc
# Method in brief: as §1
# Fuc(a1-4)GlcNAc = target: Fuc(a1-4)GlcNAc
# Method in brief: as §1
# Gal(a1-3)Gal(b1-3)GlcNAc = target: Gal(a1-3)Gal(b1-3)GlcNAc
# Method in brief: as §1
# [8] = target: Gal(a1-4)Gal(b1-4)GlcNAc(b1-2)Man(a1-3)[Gal(a1-4)Gal(b1-4)GlcNAc(b1-2)Man(a1-6)]Man(b1-4)GlcNAc(b1-4)GlcNAc
# Method in brief: as §1
# [9] = target: Gal(b1-3)GalNAc(a1-3)[Fuc(a1-2)]Gal(b1-4)Glc
# Method in brief: as §1
# Gal(b1-3)GlcNAc(b1-2)Man = target: Gal(b1-3)GlcNAc(b1-2)Man
# Method in brief: as §1
# [10] = target: Gal(b1-3)[GlcNAc(b1-6)]GalNAc
# Method in brief: as §1
# [11] = target: Gal(b1-3)[Neu5Ac(a2-6)]GlcNAc(b1-4)Gal(b1-4)Glc
# Method in brief: as §1
# [12] = target: Gal(b1-4)GalNAc(b1-3)[Fuc(a1-2)]Gal(b1-4)GlcNAc
# Method in brief: as §1
# Gal(b1-4)GlcNAc(b1-2)Man = target: Gal(b1-4)GlcNAc(b1-2)Man
# Method in brief: as §1
# [13] = target: Gal(b1-4)GlcNAc(b1-2)Man(a1-6)Man(b1-4)GlcNAc(b1-4)GlcNAc
# Method in brief: as §1
# [14] = target: Gal(b1-4)GlcNAc(b1-2)[Gal(b1-4)GlcNAc(b1-6)]Man(a1-6)[GlcNAc(b1-4)][Gal(b1-4)GlcNAc(b1-2)Man(a1-3)]Man(b1-4)GlcNAc(b1-4)GlcNAc
# Method in brief: as §1
# [15] = target: Gal(b1-4)GlcNAc(b1-3)Gal(b1-4)Glc
# Method in brief: as §1
# [16] = target: Gal(b1-4)GlcNAc(b1-3)Gal(b1-4)GlcNAc
# Method in brief: as §1
# [17] = target: Gal(b1-4)GlcNAc(b1-3)Gal(b1-4)GlcNAc(b1-3)Gal(b1-4)GlcNAc
# Method in brief: as §1
# [18] = target: Gal(b1-4)GlcNAc(b1-3)Gal(b1-4)GlcNAc(b1-3)Gal(b1-4)GlcNAc(b1-2)Man(a1-3)[Gal(b1-4)GlcNAc(b1-3)Gal(b1-4)GlcNAc(b1-3)Gal(b1-4)GlcNAc(b1-2)Man(a1-6)]Man(b1-4)GlcNAc(b1-4)GlcNAc
# Method in brief: as §1
# [19] = target: Gal(b1-4)GlcNAc(b1-3)Gal(b1-4)GlcNAc(b1-3)Gal(b1-4)GlcNAc(b1-2)Man(a1-3)[Gal(b1-4)GlcNAc(b1-3)Gal(b1-4)GlcNAc(b1-3)Gal(b1-4)GlcNAc(b1-2)Man(a1-6)]Man(b1-4)GlcNAc(b1-4)[Fuc(a1-6)]GlcNAc
# Method in brief: as §1
# [20] = target: Gal(b1-4)GlcNAc(b1-3)Gal(b1-4)GlcNAc(b1-3)Gal(b1-4)GlcNAc(b1-2)[Gal(b1-4)GlcNAc(b1-3)Gal(b1-4)GlcNAc(b1-3)Gal(b1-4)GlcNAc(b1-6)]Man(a1-6)[Gal(b1-4)GlcNAc(b1-3)Gal(b1-4)GlcNAc(b1-3)Gal(b1-4)GlcNAc(b1-2)Man(a1-3)]Man(b1-4)GlcNAc(b1-4)[Fuc(a1-6)]GlcNAc
# Method in brief: as §1
# [21] = target: Gal(b1-4)GlcNAc(b1-3)Gal(b1-4)GlcNAc(b1-3)Gal(b1-4)GlcNAc(b1-3)Gal(b1-4)GlcNAc(b1-2)[Gal(b1-4)GlcNAc(b1-3)Gal(b1-4)GlcNAc(b1-3)Gal(b1-4)GlcNAc(b1-3)Gal(b1-4)GlcNAc(b1-6)]Man(a1-6)[Gal(b1-4)GlcNAc(b1-3)Gal(b1-4)GlcNAc(b1-3)Gal(b1-4)GlcNAc(b1-3)Gal(b1-4)GlcNAc(b1-2)Man(a1-3)]Man(b1-4)GlcNAc(b1-4)[Fuc(a1-6)]GlcNAc
# Method in brief: as §1
# [22] = target: Gal(b1-4)GlcNAc(b1-3)Gal(b1-4)GlcNAc(b1-3)Gal(b1-4)GlcNAc(b1-3)Gal(b1-4)GlcNAc(b1-3)Gal(b1-4)GlcNAc(b1-3)Gal(b1-4)GlcNAc(b1-2)Man(a1-3)[Gal(b1-4)GlcNAc(b1-3)Gal(b1-4)GlcNAc(b1-3)Gal(b1-4)GlcNAc(b1-3)Gal(b1-4)GlcNAc(b1-3)Gal(b1-4)GlcNAc(b1-3)Gal(b1-4)GlcNAc(b1-2)Man(a1-6)]Man(b1-4)GlcNAc(b1-4)GlcNAc
# Method in brief: as §1
# [23] = target: Gal(b1-4)GlcNAc(b1-3)Gal(b1-4)[Fuc(a1-3)]GlcNAc(b1-3)Gal(b1-4)[Fuc(a1-3)]GlcNAc
# Method in brief: as §1
# Gal(b1-6)Gal = target: Gal(b1-6)Gal
# Method in brief: as §1
# Gal3S(b1-4)Glc = target: Gal3S(b1-4)Glc
# Method in brief: as §1
# GalNAc(b1-3)Gal = target: GalNAc(b1-3)Gal
# Method in brief: as §1
# [24] = target: GalNAc(b1-3)Gal(a1-4)Gal(b1-4)GlcNAc(b1-3)Gal(b1-4)Glc
# Method in brief: as §1
# [25] = target: GalNAc(b1-4)GlcNAc(b1-2)Man(a1-3)[GalNAc(b1-4)GlcNAc(b1-2)Man(a1-6)]Man(b1-4)GlcNAc(b1-4)GlcNAc
# Method in brief: as §1
# GalNAc(b1-6)GalNAc = target: GalNAc(b1-6)GalNAc
# Method in brief: as §1
# GalNAc3S(b1-4)GlcNAc3S = target: GalNAc3S(b1-4)GlcNAc3S
# Method in brief: as §1
# [26] = target: GlcNAc(a1-4)Gal(b1-4)GlcNAc(b1-3)Gal(b1-4)[Fuc(a1-3)]GlcNAc(b1-3)Gal(b1-4)[Fuc(a1-3)]GlcNAc
# Method in brief: as §1
# [27] = target: GlcNAc(b1-2)[GlcNAc(b1-4)]Man(a1-3)[GlcNAc(b1-4)][GlcNAc(b1-2)[GlcNAc(b1-6)]Man(a1-6)]Man(b1-4)GlcNAc(b1-4)[Fuc(a1-6)]GlcNAc
# Method in brief: as §1
# [28] = target: GlcNAc(b1-3)Gal(b1-4)GlcNAc(b1-3)Gal(b1-4)GlcNAc(b1-2)Man(a1-3)[GlcNAc(b1-3)Gal(b1-4)GlcNAc(b1-3)Gal(b1-4)GlcNAc(b1-2)Man(a1-6)]Man(b1-4)GlcNAc(b1-4)GlcNAc
# Method in brief: as §1
# [29] = target: GlcNAc(b1-3)Gal(b1-4)GlcNAc(b1-3)[GlcNAc(b1-3)Gal(b1-4)GlcNAc(b1-3)]GalNAc
# Method in brief: as §1
# [30] = target: Man(a1-2)Man(a1-3)[Man(a1-6)]Man(a1-6)[Man(a1-2)Man(a1-3)]Man(b1-4)GlcNAc(b1-4)GlcNAc
# Method in brief: as §1
# Man(b1-4)GlcNAc = target: Man(b1-4)GlcNAc
# Method in brief: as §1
# Neu5Ac(a2-3)Gal = target: Neu5Ac(a2-3)Gal
# Method in brief: as §1
# [31] = target: Neu5Ac(a2-3)Gal(b1-3)GalNAc(b1-4)Gal(b1-4)Glc
# Method in brief: as §1
# [32] = target: Neu5Ac(a2-3)Gal(b1-4)GlcNAc(b1-2)Man(a1-3)[Neu5Ac(a2-3)Gal(b1-4)GlcNAc(b1-2)Man(a1-6)]Man(b1-4)GlcNAc(b1-4)[Fuc(a1-6)]GlcNAc
# Method in brief: as §1
# [33] = target: Neu5Ac(a2-6)Gal(b1-3)GlcNAc(b1-3)[Gal(b1-4)GlcNAc(b1-6)]Gal(b1-4)Glc
# Method in brief: as §1
# [34] = target: Neu5Ac(a2-6)Gal(b1-4)GlcNAc(b1-2)Man(a1-3)[Gal(b1-4)GlcNAc(b1-2)Man(a1-6)]Man(b1-4)GlcNAc(b1-4)GlcNAc
# Method in brief: as §1
# [35] = target: Neu5Ac(a2-6)Gal(b1-4)GlcNAc6S
# Method in brief: as §1
# [36] = target: Neu5Gc(a2-3)Gal(b1-4)[Fuc(a1-3)]GlcNAc
# Method in brief: as §1
binder,measurement,setting,value
B1,glycan array binding signal (z-score),[1],-0.161
same,glycan array binding signal (z-score),[2],-0.08
same,glycan array binding signal (z-score),Fuc(a1-2)Gal(b1-4)Glc6S,-0.184
same,glycan array binding signal (z-score),[3],-0.127
same,glycan array binding signal (z-score),[4],-0.104
same,glycan array binding signal (z-score),[5],-0.097
same,glycan array binding signal (z-score),[6],0.019
same,glycan array binding signal (z-score),[7],-0.15
same,glycan array binding signal (z-score),Fuc(a1-4)GlcNAc,-0.077
same,glycan array binding signal (z-score),Gal(a1-3)Gal(b1-3)GlcNAc,-0.129
same,glycan array binding signal (z-score),[8],0.067
same,glycan array binding signal (z-score),[9],-0.013
same,glycan array binding signal (z-score),Gal(b1-3)GlcNAc(b1-2)Man,0.008
same,glycan array binding signal (z-score),[10],-0.138
same,glycan array binding signal (z-score),[11],-0.133
same,glycan array binding signal (z-score),[12],-0.08
same,glycan array binding signal (z-score),Gal(b1-4)GlcNAc(b1-2)Man,-0.12
same,glycan array binding signal (z-score),[13],-0.101
same,glycan array binding signal (z-score),[14],-0.145
same,glycan array binding signal (z-score),[15],14.9
same,glycan array binding signal (z-score),[16],0.588
same,glycan array binding signal (z-score),[17],1.4
same,glycan array binding signal (z-score),[18],0.282
same,glycan array binding signal (z-score),[19],0.333
same,glycan array binding signal (z-score),[20],0.271
same,glycan array binding signal (z-score),[21],0.348
same,glycan array binding signal (z-score),[22],1.66
same,glycan array binding signal (z-score),[23],1.8
same,glycan array binding signal (z-score),Gal(b1-6)Gal,11
same,glycan array binding signal (z-score),Gal3S(b1-4)Glc,-0.135
same,glycan array binding signal (z-score),GalNAc(b1-3)Gal,-0.116
same,glycan array binding signal (z-score),[24],-0.139
same,glycan array binding signal (z-score),[25],0.398
same,glycan array binding signal (z-score),GalNAc(b1-6)GalNAc,-0.095
same,glycan array binding signal (z-score),GalNAc3S(b1-4)GlcNAc3S,-0.058
same,glycan array binding signal (z-score),[26],0.042
same,glycan array binding signal (z-score),[27],-0.12
same,glycan array binding signal (z-score),[28],0.008
same,glycan array binding signal (z-score),[29],-0.052
same,glycan array binding signal (z-score),[30],0.007
same,glycan array binding signal (z-score),Man(b1-4)GlcNAc,-0.154
same,glycan array binding signal (z-score),Neu5Ac(a2-3)Gal,-0.108
same,glycan array binding signal (z-score),[31],-0.112
same,glycan array binding signal (z-score),[32],-0.063
same,glycan array binding signal (z-score),[33],-0.118
same,glycan array binding signal (z-score),[34],-0.128
same,glycan array binding signal (z-score),[35],-0.094
same,glycan array binding signal (z-score),[36],-0.036

# Reference: the supplement of paper PMC8728848
